Measurements published in PubChem BioAssay (NCI).
The panel holds about 83,000 compounds, 20% with a hit somewhere; the sample as a whole holds those more often.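 The test compound was applied at a single concentration to cells in 96-well plates for 48 hours, and percent growth was recorded.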 The source made the active and inactive calls. How the source made its calls: active means growth percent below 10; inactive means the rest.

What follows are molecules tested on MDA-MB-468 breast (assay: NCI-60 one-dose screen, 48 h (100 = growth as untreated, 0 = no growth, -100 = all killed)). Conditions: 10 µM unless noted.

Structure (SMILES) | growth
O=C(Cn1cc(CN2C(=O)c3ccccc3S2(=O)=O)nn1)Nc1nc2ccccc2s1 | 130% (inactive)
N/C(=N\O)c1ccncc1 | 121% (inactive)
Clc1ccc(-c2nnc(COc3ccccc3Cl)o2)cc1 | 93.7% (inactive)
O=C(CCl)Nc1ccc2c(c1)C(=O)c1ccc(NC(=O)CCl)cc1C2=O | -75.7% (active)
O=C(c1ccccc1)[C@H]1[C@@H]2CCCN2[C@]2(C(=O)Nc3ccc(F)cc32)[C@]12C(=O)Nc1ccccc12 | 96.2% (inactive)
CC1=CC[C@@H]2C(C)(C)[C@@H](O)CC[C@@]2(C)[C@@H]1COc1ccc2ccc(=O)oc2c1 | 42.8% (inactive)
NC1(N2SC(S)=C3CCCC=C32)CCCCC1 | 99.9% (inactive)
CN1CCc2nc3sc(C(N)=O)c(N)c3c(-c3cccs3)c2C1 | 14.2% (inactive)
COc1ccc(Nc2nc(NCCNc3ccnc4cc(Cl)ccc34)nc(N3CCOCC3)n2)cc1 | 23.9% (inactive)
COC(=O)c1c(C(=O)OC)c2ccc3c4ncccc4ccc3n2c1C(=O)c1ccc(C)cc1 | 79.1% (inactive)
C=C1C(=O)O[C@H]2[C@H]1CC/C(COC(=O)NCCCCCCCCNC(=O)OC/C1=C/CC[C@@]3(C)O[C@H]3[C@H]3OC(=O)C(=C)[C@@H]3CC1)=C\CC[C@@]1(C)O[C@@H]21 | -46.1% (active)
O=C(CSc1nc2ccccc2c(=O)n1-c1ccccc1)Nc1ccc(-c2nc3ccc([N+](=O)[O-])cc3[nH]2)cc1 | 81.5% (inactive)
O=C(Nc1ccc(Cl)cc1)Nc1ccc(Oc2nncc3ccccc23)cc1 | -76.2% (active)
Cc1[nH]c(C(=O)Nc2ccc(C(=O)N3CCNCC3)cc2OC(C)C)c(Cl)c1Cl | 64.8% (inactive)
CCN(CC)CCCC(C)Nc1cc(-c2ccc(C(F)(F)F)cc2)c(C#N)c2nc3ccccc3n12 (stereo not given) | -23.6% (active)
Nc1c(C(=O)c2ccc(Br)cc2)sc2nc3c(cc12)CCCC3 | 79.1% (inactive)
O=C(Nc1cccc(Cl)c1)Oc1c(Cl)c(Cl)c(Cl)c(Cl)c1Cl | 110% (inactive)
COc1cc2nc(-c3ccc(C(F)(F)F)cc3)cc(OCCCN3CCOCC3)c2cc1OC | 49.4% (inactive)
Clc1cccc(CNc2c3ccccc3nc3ccccc23)c1 | -18.4% (active)
O=C(/C=C/c1ccccc1)c1cccc2ccccc12 | -2.6% (active)

Structure (SMILES) | growth
O=C(Nc1cccc(-n2cc(-c3ccncc3)c(-c3cc(O)cc(Cl)c3)n2)c1)Nc1ccc(Cl)c(C(F)(F)F)c1 | 5.22% (active)
N#CCc1ccc([N+](=O)[O-])cc1 | 96.8% (inactive)
CC(C)C1CCCCC1O (stereo not given) | 107% (inactive)
O=S(=O)(O)c1cc(O)c2c(N=Nc3ccc(Nc4ccccc4)c4c(S(=O)(=O)O)cccc34)cc(S(=O)(=O)O)cc2c1 | 103% (inactive)
CC[Si](CC)(CC)OC1[C@@H](O[Si](CC)(CC)CC)[C@@H](CNC(=O)NC)O[C@H]1n1cnc2c(NC(=O)Nc3ccccc3)ncnc21 (stereo not given in full) | 97.5% (inactive)
COc1ccc(Nc2nnc(-c3ccc(OC)c(OC)c3)o2)cc1 | 90.8% (inactive)
CCCCCCNC(=O)Oc1ccc(/C(=C(/C)c2ccc(OC)cc2)c2ccc(OCCN3CCCCCC3)cc2)cc1 | 1.03% (active)
CC1CCCCC[N+]12CCCC2 (stereo not given) | 99.4% (inactive)
CCCCOc1nc2ccc(Cl)cc2cc1/C=C/C(=O)/C=C1/CC(c2cc3cc(Cl)ccc3nc2OCCCC)Nc2ccccc2N1 (stereo not given) | 103% (inactive)
COC(=O)CNC(=O)c1cccc(-c2cc(=O)c3c(OC)c(OC)c(OC)cc3o2)c1 | 89.8% (inactive)
O=c1nc2sc3nc4ccccc4cc3cc-2s1 | 124% (inactive)
CC(C)C1C2=C(NCCN1C(=O)c1ccncc1)C(C)(C)N(Cc1ccccc1)C2=O (stereo not given) | 110% (inactive)
O=C(N/N=C/c1ccc(F)cc1)c1ccccc1Nc1cccc(C(F)(F)F)c1 | 83.9% (inactive)
NC1CCC(Nc2nc(NCc3cc(Cl)ccc3O)c3ncn(C4CCCC4)c3n2)CC1 (stereo not given) | -51% (active)
C#CC#CC#CC#CC#CC#CC#CC#CCC1OC[C@H](COC(=O)O[C@@H](C(=O)O[C@H]2C[C@@]3(O)[C@@H](OC(=O)c4ccccc4)[C@@H]4[C@]5(OC(C)=O)CO[C@@H]5C[C@H](O)[C@@]4(C)C(=O)[C@H](OC(C)=O)C(=C2C)C3(C)C)[C@@H](NC(=O)c2ccccc2)c2ccccc2)O1 (stereo not given in full) | 8.69% (active)
CCCCCCCc1n(Cc2ccc3ccccc3c2)c2ccccc2[n+]1Cc1ccc2ccccc2c1 | -69.6% (active)
CC(C)CCNCC(O)Cn1c2ccccc2c2ccccc21 (stereo not given) | 2.41% (active)
Cc1cc(C(=O)Nc2cc(Oc3ccc4nc(NC(=O)C5CC5)cn4n3)ccc2C)n(C)n1 | 21% (inactive)
N=C(N)c1ccc(-c2ccc(-c3cccs3)s2)nc1 | -51% (active)
COc1cc2ncnc(-n3ncc4cc(NC(=O)Nc5ccccc5)ccc43)c2cc1OC | -67% (active)
